PubChem BioAssay (NCI)
About 83,000 compounds went through this panel and 20% of them were active in at least one assay; those are over-represented in the sample as a whole.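 A percent growth of 40 corresponds to 60% growth inhibition; 0 means no net growth; -100 means all cells died. Active threshold: below 10.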 The source made the active and inactive calls.

tested on: MDA-MB-468 breast; test: NCI-60 one-dose screen, 48 h (100 = growth as untreated, 0 = no growth, -100 = all killed); conditions: 10 µM unless noted

Compound | growth
Fc1cccc(-c2nc(-c3c[nH]c4ncccc34)cs2)c1 | 29.4% [100 µM] (inactive)
CC1OC2CC(=O)OC2C2=C1C(=O)c1c(O)cccc1C2=O (stereo not given) | -73.4% (active)
COc1ccc(C(=NNS(=O)(=O)c2ccc(C)cc2)c2ccccc2)cc1OC | 103% (inactive)
COc1ccc2c3ccnc(C(F)(F)F)c3n(CCCCN)c2c1 | 33.7% (inactive)
NC1C2CCC1CN(c1cnc(C(=O)Nc3cc(F)cc4cccnc34)cn1)C2 (stereo not given) | -4.02% (active)
COC(=O)CC/C(C)=N\Nc1ccc([N+](=O)[O-])cc1 | 71.1% (inactive)
COc1ccc(C(=O)c2cc(OC)c(OC)c(OC)c2)cc1O | -14.4% (active)
c1ccc(-c2nc(N3CCCNCC3)c3nc(-c4ccccc4)oc3n2)cc1 | -52.9% (active)
Clc1ccc2[nH]cc(-c3cncn3CCc3ccc4c(c3)OCO4)c2c1 | 6.19% (active)
O=c1[nH]cnc2c1C(c1ccc(Br)cc1)c1sc3c(F)cccc3c1O2 (stereo not given) | 105% (inactive)
O=C(N/N=C(\CS(=O)(=O)c1ccccc1)c1cc2cc(Br)ccc2oc1=O)c1ccccc1 | 109% (inactive)
CCS(=O)(=O)OCCCl | 94.9% (inactive)
CCOC(=O)Oc1c(OC)cc(C(=O)c2ccc(OC)c(O)c2OC)cc1OC | 19.8% (inactive)
CCCCCCCCCCCCCCCC1=NCCN1 | -32.9% (active)
C=CC(C)(O)CCC1C(=C)CCC2C(C)(C)CCCC12C (stereo not given) | 109% (inactive)
Nc1n[nH]c2cccc(C#Cc3cccc(C(=O)Nc4cccc(C(F)(F)F)c4)c3)c12 | 101% (inactive)
Cc1oc(-c2ccc(Cl)cc2)nc1C1=NN(C(=O)c2ccncc2)C(c2ccccc2)C1 (stereo not given) | 108% (inactive)
CCc1ccc(Oc2cn[nH]c2-c2ccc(OCCc3ccc(F)cc3)cc2O)cc1 | 105% (inactive)
O=C(O)c1cccc2c1-c1ccc(Cl)cc1C2 | 108% (inactive)
CCc1nn2c(-c3ccc(Cl)cc3C)c(-c3cc(OC)c(OC)c(OC)c3)nc2s1 | 68.2% (inactive)

Compound | growth
C=CCOC(=O)C1=C(C)NC2=C(C(=O)CC(C)(C)C2)C1c1ccc(OC)cc1 (stereo not given) | 110% (inactive)
O=C1c2ccccc2-c2nnc(-c3ccc(Br)cc3)cc21 | 20.3% (inactive)
CC1CN(C(C)C)C(=S)N(c2ccccc2)C1=O (stereo not given) | 84.3% (inactive)
COc1ccc(-c2nc3sc(-c4ccccc4)cn3n2)cc1 | 18.7% (inactive)
O=[N+]([O-])c1ccc(-c2cc3c(Nc4ccc(Cl)c(C(F)(F)F)c4)ncnc3s2)cc1 | -10.2% (active)
COc1ccc2sc(-n3nc4nc5n(c(=O)c4c3N)-c3ccccc3Sc3ccccc3-5)nc2c1 | 88.9% (inactive)
CC(=O)Oc1ccccc1C(=O)Nc1ncc([N+](=O)[O-])s1 | 36.9% (inactive)
C=C(C)[C@@H]1CC[C@]2(C(=O)NCCNCCNCCN)CC[C@]3(C)[C@H](CC[C@@H]4[C@@]5(C)CC[C@H](O)C(C)(C)[C@@H]5CC[C@]43C)[C@@H]12 | -48.6% [100 µM] (active)
CCn1c(SCC(=O)Nc2cc(C(F)(F)F)ccc2Cl)nc2ccccc2c1=O | 50.3% (inactive)
COC(=O)[C@@H]1[C@H](O)[C@H](C)[C@H](O)[C@H](C)/C=C\C=C(C)C(=O)Nc2c(C)c(OC(C)=O)c3c(c2O)C(=O)C(C)=C2OCOC(=C23)C(C)=C[C@@](C)(O)[C@H](O)[C@@H](C)[C@H]1OC(C)=O | 110% (inactive)
CC[C@H](C)C(=O)O[C@H]1CCC=C2C=C[C@H](C)C(CCC3C[C@@H](O)CC(=O)O3)[C@H]21 (stereo not given in full) | 75.4% (inactive)
Cc1ccc(SC2c3ccc(C)cc3Oc3nc(N)c(C#N)c(N)c32)cc1 (stereo not given) | -36.5% (active)
CCNC(=O)N1CCc2cc(OC)c(OCCc3ccc(OC)c(N)c3)cc2C1c1cc(C)c(C)cc1C (stereo not given) | 42% (inactive)
C[C@H]1[C@H](C)CC[C@]2(C(=O)Nc3ccc4ncccc4c3)CC[C@]3(C)C(=CC[C@@H]4[C@@]5(C)CCCNC(C)(C)[C@@H]5CC[C@]43C)[C@H]12 | -55.7% (active)
C[C@H]1[C@H](C)CC[C@]2(CO)CC[C@]3(C)C(=CC[C@@H]4[C@@]5(C)CCCNC(C)(C)[C@@H]5CC[C@]43C)[C@H]12 | -78.6% (active)
COc1ccc(/C=C/C(=O)c2ccc(OC)c(OC)c2)cc1O | 65.6% (inactive)
COc1ccc(-c2nnc(COc3ccc(Cl)cc3Cl)o2)cc1OC | 71.9% (inactive)
O=c1c2cc(Cl)ccc2oc2ccc(OCCCCCN3CCCCC3)cc12 | 59.9% (inactive)
C/C(=N\O)c1ccc(NC(=O)CSc2nnc(-c3ccccc3)n2-c2ccccc2)cc1 | 75.4% (inactive)
CC1=C(C)C(=O)C(Nc2cccc(C(=O)OC(C)(C)C)c2)=C(Cl)C1=O | -23.6% (active)
